# Laboratory results as given in PubChem BioAssay AID651907 (Vanderbilt Specialized Chemistry Center, 2012).
# The source made the active and inactive calls. No rule for the calls is given here.
# Target: Histone deacetylase 7 (Homo sapiens) (UniProt Q8WUI4)
# Test: inhibitors of recombinant human HDAC7 – biochemical, selectivity assay for E-cadherin restoration project, profiling panel (AID 651907)
# Histone deacetylase 7 (Homo sapiens), sequence (Q8WUI4 whole entry, looked up): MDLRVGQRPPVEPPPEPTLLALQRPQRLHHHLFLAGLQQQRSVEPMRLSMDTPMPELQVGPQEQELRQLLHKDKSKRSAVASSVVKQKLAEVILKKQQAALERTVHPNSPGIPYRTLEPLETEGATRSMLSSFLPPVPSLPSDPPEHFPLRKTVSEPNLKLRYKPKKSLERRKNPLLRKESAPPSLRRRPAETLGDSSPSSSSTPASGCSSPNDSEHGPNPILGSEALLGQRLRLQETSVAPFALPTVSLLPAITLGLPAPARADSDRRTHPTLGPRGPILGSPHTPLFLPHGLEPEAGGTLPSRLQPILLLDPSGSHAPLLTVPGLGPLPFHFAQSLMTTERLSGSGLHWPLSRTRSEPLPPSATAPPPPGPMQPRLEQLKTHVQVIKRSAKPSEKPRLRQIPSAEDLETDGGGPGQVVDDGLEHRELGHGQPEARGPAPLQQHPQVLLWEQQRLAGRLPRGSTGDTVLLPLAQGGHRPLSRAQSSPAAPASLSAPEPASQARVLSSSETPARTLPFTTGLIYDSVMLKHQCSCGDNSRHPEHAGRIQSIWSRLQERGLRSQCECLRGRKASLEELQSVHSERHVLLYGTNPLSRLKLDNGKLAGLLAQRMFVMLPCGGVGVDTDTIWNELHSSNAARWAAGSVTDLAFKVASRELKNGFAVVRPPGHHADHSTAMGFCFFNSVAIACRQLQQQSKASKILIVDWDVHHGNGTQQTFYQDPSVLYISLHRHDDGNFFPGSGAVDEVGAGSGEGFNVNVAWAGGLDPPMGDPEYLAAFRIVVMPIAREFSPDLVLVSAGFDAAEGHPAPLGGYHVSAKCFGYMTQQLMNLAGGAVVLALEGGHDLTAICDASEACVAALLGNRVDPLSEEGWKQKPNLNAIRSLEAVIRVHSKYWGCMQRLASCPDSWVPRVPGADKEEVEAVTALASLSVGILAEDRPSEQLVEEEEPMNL
compound,measurement,value
O=C(NCCCNC(=O)c1ccc[nH]c1=O)c1cc(-c2ccccc2)on1,outcome,inactive
